# About 83,000 compounds went through this panel and 20% of them were active in at least one assay; those are over-represented in the sample as a whole.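 Testing used 96-well plates and a 48-hour single-concentration exposure. Example: -40 means 40% of the starting cells died.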 Calls of active or inactive are those of the source.
# Test system: HOP-62 NSCLC
# Test: NCI-60 one-dose screen, 48 h (100 = growth as untreated, 0 = no growth, -100 = all killed)
# Details: 10 µM
# Experimental: Growth inhibition of the HOP-62 human Non-Small Cell Lung tumor cell line is measured as a screen for anti-cancer activity. Cells are grown in 96 well plates and exposed to the test compound for 48 hours. Compounds are tested at a single concentration, which is 10^-5 M for most compounds. The reported endpoint is percent growth (GI% or GIPRCNT), where numbers from 0 - 100% represent growth inhibition, and numbers from -100% - 0 represent cell death. For example, a value of 40 represents 60% growth inhibition. A value of 0 means no net growth occurred over the course of the experiment. A value of -40 indicates 40% of cells at the beginning of the experiment died by the end of the experiment. A value of -100 means all cells are dead at the end of the experiment.
# NCI-60 Human Tumor Cell Lines Screen was performed using the standard one-dose NCI protocol, which is described in more detail at https://dtp.cancer.gov/discovery_development/nci-60/default.htm.
# Compounds with GIPRCNT values below 10 were considered active. Activity score was based on GIPRCNT using the following formula: […]
# Score is 0 for GIPRCNT values of 100 or above, 50 for GIPRCNT values of 0, and 100 for GIPRCNT values of -100.
row,SMILES,growth
1,O=C(c1ccccc1)N(C(=O)c1ccccc1)N1CCCC1,104% (inactive)
2,COc1ccc2cc(-c3nc4ccccc4s3)c(Cl)nc2c1OC,90.7% (inactive)
3,N#Cc1c(N)nc(-c2cc(F)cc(C(F)(F)F)c2)nc1-c1ccccc1F,21.9% (inactive)
4,Fc1ccc(C(c2ccc(F)cc2)C(Cl)Cl)cc1,115% (inactive)
5,COc1ccc(/C(C#N)=C/c2cccc(OC)c2OC)cc1,88% (inactive)
6,Cc1c(C(N)=O)sc2c1c(=O)n(Cc1ccccc1)c1nnc(-c3ccc(Br)cc3)n21,37.7% (inactive)
7,COc1nc2c(c(=O)n1C)CN(c1ccccc1)C(=O)C(C)N2 (stereo not given),88.1% (inactive)
8,NS(=O)(=O)Oc1ccc2c(ccn2C(=O)C23CC4CC(CC(C4)C2)C3)c1,111% (inactive)
9,CCOC(=O)CC(S(=O)(=O)c1ccccc1)S(=O)(=O)c1ccccc1,109% (inactive)
10,CN1CCN(CCC(=O)Nc2cccc(-n3cc(-c4ccncc4)c(-c4ccc(Cl)c(O)c4)n3)c2)CC1,53.7% (inactive)
11,Clc1ccc(/C=C2\CCCC3C2=Nc2ccccc2NC3c2ccc(Cl)cc2)cc1 (stereo not given),122% (inactive)
12,COc1ccc(/C=C2\CCCC3C2=Nc2ccccc2NC3c2ccc(OC)cc2)cc1 (stereo not given),128% (inactive)
13,COc1cc(-c2nn(-c3cccc(NC(=O)CN4CCOCC4)c3)cc2-c2cccnc2)ccc1Cl,98.9% (inactive)
14,C=CCN(CC=C)C(=O)[C@H](CC)[C@@H]1CC[C@@H](C)[C@@H]([C@H](C)[C@@H](O)[C@@H](C)C(=O)[C@H](CC)C2O[C@]3(C=CC(=O)[C@]4(CC[C@@](C)([C@H]5CC[C@](O)(CC)[C@H](C)O5)O4)O3)[C@H](C)C[C@@H]2C)O1 (stereo not given in full),31.4% (inactive)
15,COc1cc(-c2nn(-c3cccc(NC(=O)NCCNS(=O)(=O)c4ccc(Cl)cc4)c3)cc2-c2ccncc2)ccc1Cl,32.9% (inactive)
16,COc1cc2c(Nc3ccc(S(N)(=O)=O)cc3)ncnc2c(OC)c1OC,92.3% (inactive)
17,Cc1cc(CCNC=O)c(C)c2c1sc1ccccc12,86.2% (inactive)
18,O=C(Nc1ccc(OS(=O)(=O)c2ccccc2)cc1)C1CCCCC1,94.5% (inactive)
19,CS(=O)(=O)c1nccc(-c2c(-c3cccc(OCc4ccc(F)cc4)c3)nc3sccn23)n1,90.1% (inactive)
20,O=C(Nc1nc(-c2ccccc2)nc2c1sc(=S)n2-c1ccccc1)C(F)(F)F,101% (inactive)

row,SMILES,growth
1,Cc1ccc2nc(Cl)c(-c3nc4ccccc4o3)cc2c1,92.7% (inactive)
2,O=C(N/N=C/c1ccc([N+](=O)[O-])cc1)c1ccccc1Nc1cccc(C(F)(F)F)c1,89.4% (inactive)
3,CN(C)CCOc1ccccc1NC1=C(Cl)C(=O)C(Nc2ccccc2OCCN(C)C)=C(Cl)C1=O,110% (inactive)
4,CCc1ccc(-c2ccc(-n3nc(C)c4c(N)nc(Cc5ccccc5)nc43)cc2)cc1,65.6% (inactive)
5,O=C1/C=C/[C@@H](O)[C@@H]2C[C@@H](O)C[C@H]2/C=C/CCC[C@H](C(F)(F)F)O1,33% (inactive)
6,CN(C)CCCOc1cccc(NC2=C(Cl)C(=O)C(Nc3cccc(OCCCN(C)C)c3)=C(Cl)C2=O)c1,-85.1% (active)
7,CCCc1cn(CC(=O)Nc2nc3ccccc3s2)nn1,102% (inactive)
8,COc1cc(C2CC(c3ccc4c(c3)OCO4)=NN2c2ccccc2)cc(OC)c1OC (stereo not given),104% (inactive)
9,CCn1cc(C(=O)O)c(=O)c2cc(F)c(N3CCNCC3)cc21,108% (inactive)
10,Cc1ccc(NC(=S)NNC(=S)Nc2ccc(C)cc2)cc1,45.2% (inactive)
11,O=C(N/N=C/c1ccc(Cl)cc1)c1ccccc1Nc1cccc(C(F)(F)F)c1,72.9% (inactive)
12,CC(CN(C)C)Oc1ccc(OC(C)CN(C)C)c2c1C(=O)c1ccccc1C2=O (stereo not given),49.3% (inactive)
13,CCOC(=O)C1C(C(=O)OCC)C2C(=O)C3C(C(=O)OCC)C(C(=O)OCC)C3C(=O)C12 (stereo not given),96.2% (inactive)
14,CCOC(=O)c1cc(C(=O)c2cc(OC)cc(OC)c2)n2nc(C)ccc12,48.4% (inactive)
15,OCC1OC2C(NC(=S)N2c2ccccc2)C(O)C1O (stereo not given),101% (inactive)
16,Cc1cc(SCc2ccccc2)nc(N)n1,105% (inactive)
17,CCOC(=O)c1cc(C(=O)c2ccc(Cl)cc2)n2ccc(-c3cc[n+](CC(=O)c4ccc(OC)cc4)cc3)cc12,87.7% (inactive)
18,CCCCCCCCCCCC[n+]1c(C)cc(N)c2ccccc21,3.61% (active)
19,COc1cc(C(=O)/C=C/c2c[nH]c3ccccc23)cc(OC)c1OC,41.1% (inactive)
20,CN(C)CCOc1ccc(-c2nc3sccn3c2-c2ccnc(S(C)(=O)=O)n2)cc1,87.5% (inactive)

# — PubChem BioAssay (NCI)
